Our source for the growth values is PubChem BioAssay (NCI).

Compounds without any hit were thinned out: in the full panel of roughly 83,000, 20% have a hit.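 How to read the values: 0–100, growth inhibition (40 = 60% inhibited); 0, no net growth; -100 to 0, cell death (-40 = 40% of starting cells died; -100 = all dead).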 Values without a mark were called inactive. Calls of active or inactive are those of the source. Rule for the calls: active = growth percent below 10; inactive = the rest.

Test systems include SK-MEL-2 melanoma; SN12C renal; UO-31 renal; TK-10 renal; ACHN renal; CAKI-1 renal; CCRF-CEM leukemia; MOLT-4 leukemia; SR leukemia; RPMI-8226 leukemia; OVCAR-8 ovarian; OVCAR-5 ovarian; OVCAR-4 ovarian; SK-OV-3 ovarian; IGROV1 ovarian; OVCAR-3 ovarian; HS 578T breast; NCI/ADR-RES ovarian.
Test in all cases: NCI-60 one-dose screen, 48 h (100 = growth as untreated, 0 = no growth, -100 = all killed)
What all share (conditions): 10 µM unless noted

Take `COc1cccc(-c2nc3sccn3c2-c2ccnc(NCCCNS(=O)(=O)c3ccc(F)cc3)n2)c1`: the growth is 40.8% with SK-MEL-2 melanoma; 36.8% in the assay with SN12C renal; 12.5% in the assay with UO-31 renal; 66.2% in the assay on TK-10 renal; 21.8% in the assay with ACHN renal; 30.9% in the assay with CAKI-1 renal. Besides, the growth is 24.6% in the assay with CCRF-CEM leukemia; 23.2% in the assay with MOLT-4 leukemia; 28.9% in the assay on SR leukemia; 17.4% in the assay with RPMI-8226 leukemia; 17.3% in the assay on OVCAR-8 ovarian; 116% in the assay on OVCAR-5 ovarian. For the same molecule, the growth is 25.2% with OVCAR-4 ovarian; 72.7% in the assay with SK-OV-3 ovarian; 34.6% in the assay with IGROV1 ovarian; 37.4% in the assay with OVCAR-3 ovarian; 57.3% in the assay on HS 578T breast; 15.5% in the assay with NCI/ADR-RES ovarian.

Turning to `O=S(=O)(NCCCNc1nccc(-c2c(-c3ccc(O)cc3)nc3sccn23)n1)c1ccc(F)cc1`, the growth in the assay with SK-MEL-2 melanoma was -42.5% (active); in the assay with SN12C renal it was 10%; in the assay with UO-31 renal, 9.16% (active); with TK-10 renal, 26.6%; in the assay with ACHN renal it was -5.95% (active); in the assay with CAKI-1 renal, 11.6%. For the same molecule, the growth with CCRF-CEM leukemia was 8.07% (active); with MOLT-4 leukemia it was 2.05% (active); in the assay with SR leukemia it was 3.07% (active); with RPMI-8226 leukemia, -13% (active); with OVCAR-8 ovarian, 14.2%; with OVCAR-5 ovarian, 14.4%. Further, the growth was 14.9% with OVCAR-4 ovarian; -4.21% (active) with SK-OV-3 ovarian; 5.53% (active) in the assay with IGROV1 ovarian; 23% in the assay with OVCAR-3 ovarian; 11.5% in the assay on HS 578T breast; 48.9% with NCI/ADR-RES ovarian.

With `CNC(=O)Cc1nc(-c2cccc(NS(=O)(=O)c3c(F)cccc3F)c2F)c(-c2ccnc(Nc3ccccc3)n2)s1`, the growth in the assay with SK-MEL-2 melanoma was 55.2%; in the assay on SN12C renal it was 40.5%; in the assay on UO-31 renal it was 27.3%; with TK-10 renal, 42.7%; with ACHN renal, 10.7%; in the assay with CAKI-1 renal, 41.5%. The growth in the assay on CCRF-CEM leukemia was 87.6%; in the assay with MOLT-4 leukemia it was 68.4%; in the assay with SR leukemia it was 76.4%; with RPMI-8226 leukemia it was 101%; in the assay with OVCAR-8 ovarian, 57.8%; in the assay with OVCAR-5 ovarian, 32.9%. The growth in the assay on OVCAR-4 ovarian was 124%; with SK-OV-3 ovarian, 29.9%; with IGROV1 ovarian it was 17.5%; in the assay with OVCAR-3 ovarian it was 77.2%; in the assay with HS 578T breast it was 64.5%; in the assay on NCI/ADR-RES ovarian, 104%.

In the case of `CC1=NN2C(=NC3=C(CCC/C3=C\c3ccc(Cl)cc3)C2c2ccc(Cl)cc2)S1` (stereo not drawn), the growth is 86.3% in the assay with SK-MEL-2 melanoma; 102% in the assay with SN12C renal; 86.1% with UO-31 renal; 111% with TK-10 renal; 98.2% with ACHN renal; 99.9% in the assay on CAKI-1 renal. In addition, the growth in the assay on CCRF-CEM leukemia is 84.7%; in the assay on MOLT-4 leukemia, 72.9%; in the assay on SR leukemia, 64.5%; with RPMI-8226 leukemia it was -18.4% (active); in the assay on OVCAR-8 ovarian, 90.2%; in the assay with OVCAR-5 ovarian it was 103%. For the same molecule, the growth in the assay on OVCAR-4 ovarian was 86.8%; in the assay with SK-OV-3 ovarian, 115%; in the assay with IGROV1 ovarian, 103%; in the assay with OVCAR-3 ovarian, 108%; with HS 578T breast it was 101%; in the assay on NCI/ADR-RES ovarian, 106%.

`Cc1cc(N/C=c2\sc3ncnn3c2=O)no1`: the growth is 101% with SK-MEL-2 melanoma; 95.5% in the assay on SN12C renal; 91.5% in the assay with UO-31 renal; 109% in the assay on TK-10 renal; 106% in the assay with ACHN renal; 101% with CAKI-1 renal. The growth is 123% with CCRF-CEM leukemia; 104% with MOLT-4 leukemia; 74.8% in the assay on SR leukemia; 92.5% with RPMI-8226 leukemia; 101% in the assay on OVCAR-8 ovarian; 108% in the assay on OVCAR-5 ovarian. In addition, the growth in the assay with OVCAR-4 ovarian was 106%; in the assay with SK-OV-3 ovarian, 105%; in the assay on IGROV1 ovarian, 94.4%; in the assay with OVCAR-3 ovarian, 95.8%; in the assay with HS 578T breast, 98.9%; with NCI/ADR-RES ovarian, 99.1%.

As to `CCOC(=O)C1=C(C)NC(=O)NC1c1ccc(OCC(=O)N/N=C/c2ccc(Cl)cc2)cc1` (stereo not drawn), the growth in the assay on SK-MEL-2 melanoma was 94.3%; in the assay with SN12C renal, 97%; in the assay on UO-31 renal, 93.7%; in the assay on TK-10 renal, 99%; in the assay on ACHN renal, 96.8%; with CAKI-1 renal it was 99.8%. Also, the growth is 92.1% in the assay on CCRF-CEM leukemia; 92.3% in the assay with MOLT-4 leukemia; 68.7% with SR leukemia; 90.1% with RPMI-8226 leukemia; 95.2% in the assay on OVCAR-8 ovarian; 87.9% in the assay on OVCAR-5 ovarian. The growth with OVCAR-4 ovarian is 95.1%; in the assay on SK-OV-3 ovarian, 88.9%; in the assay on IGROV1 ovarian, 94.9%; in the assay on OVCAR-3 ovarian it was 99.8%; in the assay with HS 578T breast it was 86.6%; in the assay on NCI/ADR-RES ovarian, 106%.

For the molecule `COc1cccc(-c2nc3sccn3c2-c2ccnc(NCCCNS(=O)(=O)c3ccccc3)n2)c1`, the growth is 58.1% with SK-MEL-2 melanoma; 55% with SN12C renal; 29.5% in the assay on UO-31 renal; 82% in the assay with TK-10 renal; 40.2% in the assay on ACHN renal; 52.5% with CAKI-1 renal. Moreover, the growth with CCRF-CEM leukemia is 30%; with MOLT-4 leukemia, 29.4%; with SR leukemia, 50.7%; with RPMI-8226 leukemia, 28%; in the assay on OVCAR-8 ovarian, 29.6%; in the assay on OVCAR-5 ovarian, 128%. Besides, the growth in the assay on OVCAR-4 ovarian is 55.7%; in the assay on SK-OV-3 ovarian, 73%; in the assay on IGROV1 ovarian it was 55.3%; with OVCAR-3 ovarian, 48.2%; with HS 578T breast, 103%; in the assay with NCI/ADR-RES ovarian, 23.1%.

Regarding `Cc1cccc(-n2c(C)nc3ccc(NC(=O)NCCCl)cc3c2=O)c1`, the growth is 114% with SK-MEL-2 melanoma; 107% in the assay with SN12C renal; 94.2% in the assay with UO-31 renal; 99.6% in the assay on TK-10 renal; 111% in the assay on ACHN renal; 97.6% in the assay with CAKI-1 renal. In addition, the growth in the assay on CCRF-CEM leukemia was -43.7% (active); in the assay with MOLT-4 leukemia it was 105%; with SR leukemia it was 95.9%; in the assay with RPMI-8226 leukemia, 97.6%; with OVCAR-8 ovarian it was 107%; in the assay with OVCAR-5 ovarian, 107%. Moreover, the growth was 107% with OVCAR-4 ovarian; 102% in the assay with IGROV1 ovarian; 105% in the assay on OVCAR-3 ovarian; 99.4% in the assay with HS 578T breast; 95.5% in the assay with NCI/ADR-RES ovarian.
